A selection: hits, their analogues and other compounds. The true share with any hit is near 4.6%.
TRHR ag – activates the human TRH receptor; TRHR cells, calcium flux fluo-8, FDSS agonist mode; activation, % at 2 µM; 360,000 tested, 0.18% active; further: 0% is about no effect
Target sequence (P34981 whole entry, looked up): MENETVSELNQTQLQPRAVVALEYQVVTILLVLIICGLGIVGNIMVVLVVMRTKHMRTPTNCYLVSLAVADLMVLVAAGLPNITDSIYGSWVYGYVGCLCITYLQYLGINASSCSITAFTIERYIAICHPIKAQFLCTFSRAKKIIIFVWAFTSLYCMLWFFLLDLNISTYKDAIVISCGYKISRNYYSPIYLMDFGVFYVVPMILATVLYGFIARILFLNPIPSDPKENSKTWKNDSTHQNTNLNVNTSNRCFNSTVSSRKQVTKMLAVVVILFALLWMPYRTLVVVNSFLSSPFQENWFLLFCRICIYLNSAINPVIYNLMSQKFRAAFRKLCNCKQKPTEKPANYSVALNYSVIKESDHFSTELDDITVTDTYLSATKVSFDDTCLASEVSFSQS
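In this calcium-flux screen, cells bearing human TRHR are dye-loaded with fluo-8, baselined for 10 cycles, then exposed to library compounds; positive kinetic calcium responses during the agonist phase mark hits, with TRH as control.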
D1 ag – human D1 receptor agonism. P21728. HEK293 T-REx D1 cells, calcium flux, agonist mode. activation, % at 2 µM. 360,000 tested, 1% active; further: 0% is about no effect
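Inducible HEK293 T-REx D1 cells, force-coupled to calcium signalling, were plated at 4000 cells/well with tetracycline and held overnight at 30 C. After no-wash calcium dye loading, compound-evoked calcium rise over 180 s flagged agonists.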
D1 potentiator – human D1 dopamine receptor positive modulation; P21728; 360,000 tested, 0.036% active; AID 504651; potentiation, % at 10 µM; HEK293 TREx D1 cells, calcium flux, dopamine EC20 potentiation; in the data active means potentiation above about 30%; further: 0% is about no effect
Epigenetic reg – regulators of epigenetic silencing causing reporter derepression in mouse cells; murine LDR cells, GFP reporter derepression, 30 h; Potency, µM (doses to about 53.9 µM), without a hit: at the highest dose GFP activation, actives largely listed as activators; AID 1865; 280,000 tested, 0.2% active; active means well fitted activation curve with a large enough effect; inconclusive means small, poorly fitted or top-dose-only effect; further: potency means the concentration at half of the fitted maximal effect; % of control where 0% means no effect; nearly all actives have a fitted effect of over 60% in size
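In this reporter-derepression format, murine cells bearing a silenced integrated CMV-GFP locus incubate with test compound (30 h, 37 C), then are washed and imaged; fluorescent objects of 20–120 um count as induced cells.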
TRHR PAM – allosterically enhances the human TRH receptor; 360,000 tested, 0.66% active; enhancement, % at 2 µM; TRHR cells, fluo-8 calcium fluorescence, EC20 TRH enhancement; in the data active means enhancement above about 30%; further: 0% is about no effect
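Enhancer read-out: after compound pinning and an initial kinetic agonist-mode read, an EC20 of TRH (10 nM final) was injected and fluo-8 calcium signal (Ex 480/Em 530) followed at 1 s/cycle for 100 cycles in TRHR-expressing cells.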
D1 antagonist – blocks dopamine activation of the human D1 receptor; HEK293 TREx D1 cells, calcium flux, dopamine EC80; hits give low values; activity change, negative = inhibition, % at 10 µM; 360,000 tested, 3.2% active; in the data active means activity change below about -30%; further: on the % scale 0 is the no-effect control and ±100 the full control effect
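Compound effects on dopamine-evoked calcium signalling were measured in tetracycline-induced HEK293 Trex D1 cells. Dopamine at EC80 followed a 180 s compound pre-read, and fluorescence was tracked kinetically for 180 s more.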
Starred values were filed as active, the others as inactive; ? = inconclusive; . = not tested or not shown; ! = not confirmed by another sample. Unless noted, no stated cut-off is given here; in the data, active means activation above about 30%; inactive means the rest.

SMILES	TRHR ag	D1 ag	D1 potentiator	Epigenetic reg	TRHR PAM	D1 antagonist
Cn1nnnc1SCCCNCc1cc(Br)ccc1OCc1ccccc1	0	39*	-1	-2%	-1	-25
CN1CCN(CCCNC(=O)c2ccc(NC(=O)C3=CSCCO3)cc2)CC1	0	0	-5	.	-2	36
CCc1ccc(-c2ccc3nnc(SC)n3n2)cc1	0	4	-5	.	4	4
O=C(NCc1ccccc1Cl)c1nnc(CS(=O)(=O)c2ccccc2)o1	0	9	-10	.	31*	-3
COc1ccccc1N1C(=O)C2C(C(=O)c3ccccc3)=NN(c3ccccc3)C2C1=O (centres undefined)	18	35*	0	-3%	3	-18
CC(=O)OCCn1c2nc(=O)[nH]c(=O)c-2nc2cc(C)c(C)cc21	161*	482*	30	-1%	124*	5
COc1ccc(-c2noc(N3CCC(C(=O)N4CCN(c5ccccc5OC)CC4)CC3)n2)cc1	1	8	-4	-1%	-10	-56*
COc1ccc(N2CCN(S(=O)(=O)CCNC(=O)Cc3ccc(OC)c(OC)c3)CC2)cc1	0	0	0	-1%	3	10
COc1ccccc1CNC(=O)CCNS(=O)(=O)c1ccc2c(c1)oc(=O)n2C	1	1	-7	-1%	-21	-36*!
CCOC(=O)c1c(NC(=S)NCc2ccccc2)sc2c1CCN(C(=O)OCC)C2	1	3	-2	7%	-14	-40*
Cc1ccc(C(=O)NCCC(C)C)cc1NC(=O)c1nsc2ccccc12	0	2	-1	10%	-3	-20
c1ccc2c(c1)OC(CCCN1CCCCC1)c1ccccc1S2 (centres undefined)	2	14	-7	-1%	8	-85*
COc1cc(OC)cc(-c2nc3nc(C)c(CCC(=O)Nc4ccc(C)c(C)c4)c(C)n3n2)c1	1	3	-3	1%	6	-57*
CC1=C(C(=O)Nc2ccc(C)cc2C)C(c2cc(Br)ccc2F)n2ncc(C(=O)Nc3ccc(C)cc3)c2N1 (centres undefined)	3	4	-1	0%	-7	1
CCOC(=O)/C(=C\C=C1/Sc2ccccc2N1CC)C(C)=O	71*	290*	-1	16µM*	13	-29
COc1ccc(CC(=O)Nc2cccc(-c3csc(C)n3)c2)cc1	-1	0	-5	-1%	7	-1
O=C(NCc1ccccc1Cl)NCc1noc2ccccc12	0	1	-4	-4%	0	-2
Cc1cc(-c2ccc(C)c(S(=O)(=O)NCCc3ccc(S(N)(=O)=O)cc3)c2)on1	0	4	-1	-1%	-1	-63*!
CCCNC(=O)C(=O)NCCC1=CCCCC1	0	2	9	-2%	1	0
COC(=O)c1ccc(NC(=O)c2c(NCc3ccc(C)o3)sc3c2CCCC3)cc1	0	2	-3	-1%	3	4
O=C(/C=C/c1ccccc1)NCCSCc1ccccc1Cl	1	14	-4	-3%	-8	-32*
O=C1CC(c2ccccc2)Cc2[nH]c(=O)c(C(=O)Nc3cccc(F)c3)cc21 (centres undefined)	1	6	0	-4%	5	1
O=C(NCC1CCN(Cc2cccc(Cl)c2)CC1)Nc1ccc(F)c(Cl)c1	2	21	-4	4%	-1	-6
CCOC(=O)N1CCC(NS(=O)(=O)c2ccccc2)CC1	-1	7	-3	-1%	-1	7
CCn1cc(C(=O)NC(C)C23CC4CC(CC(C4)C2)C3)cn1 (centres undefined)	-1	-1	-2	-1%	7	1
SMILES	TRHR ag	D1 ag	D1 potentiator	Epigenetic reg	TRHR PAM	D1 antagonist
Cc1ccc(C(=O)c2sc(Nc3ccccc3)c(S(=O)(=O)c3ccccc3)c2N)c(C)c1	1	10	-2	0%	0	-2
Cc1ccc(N2CCN(C(=O)c3cn(C)c4ccc(S(=O)(=O)N(C)C5CCCCC5)cc4c3=O)CC2C)cc1 (centres undefined)	-1	-2	2	0%	0	5
S=c1[nH]nc(-c2cccnc2)n1-c1ccc2c(c1)OCCO2	1	3	-2	0%	2	-46*
COc1ccc(Nc2oc(-c3cccs3)nc2C#N)cc1	-1	2	-10	1%	-6	-43*
NC(=O)c1ncn(C2OC(CO)C(O)C2O)n1 (centres undefined)	.	.	.	-1%	.	.
COc1ccc(CN2CCC(Cc3ccccc3)CC2)cc1OC	0	8	-1	.	-1	-15
O=C(COC(=O)COc1ccccc1[N+](=O)[O-])Nc1ccccc1Br	0	5	4	0%	2	-43*
O=C(Oc1ccc2c(c1)O/C(=C\c1ccncc1)C2=O)c1ccccc1	0	56*	-1	8%	3	3
CC1CCCCN1C(=O)Cn1c(=O)oc2cc(S(=O)(=O)N3CCCC3)ccc21 (centres undefined)	-2	7	-1	.	34*	9
COc1ccc(NC(=O)CN2CCN(c3ccccc3F)CC2)c(OC)c1	-1	3	0	4%	2	-2
COc1cc(NC(=S)N2CCN(Cc3ccccc3)CC2)cc(OC)c1	0	3	0	0%	18	8
CCOC(=O)N1CCc2c(sc3c2c(=O)n(-c2ccc(CC)cc2)c(=O)n3Cc2ccc(F)cc2Cl)C1	0	2	-2	0%	1	17
O=C(c1ccc(CS(=O)Cc2ccccc2Cl)o1)N1CCN(c2cccc(Cl)c2)CC1 (centres undefined)	-1	28	-17	.	2	-45*
O=C(O)Cn1cc(/C=N/NC(=O)c2cc3cc(Br)ccc3o2)c2ccccc21	0	1	4	-1%	-5	-33*
CCCCCCCC/C=C\CCCCCCCC(=O)OC[C@@H](O)COP(=O)(O)O	.	.	.	0%	.	.

Assay outcomes deposited in PubChem BioAssay by National Center for Advancing Translational Sciences (NCATS).
